The values below come from the supplement of paper PMC11732987, “Enantioselective OTUD7B fragment discovery through chemoproteomics screening and high-throughput optimisation” (Communications Chemistry, 2025).

A number with no mark means an inactive call.

USP14, sequence (P54578 whole entry, the tested form may be a part): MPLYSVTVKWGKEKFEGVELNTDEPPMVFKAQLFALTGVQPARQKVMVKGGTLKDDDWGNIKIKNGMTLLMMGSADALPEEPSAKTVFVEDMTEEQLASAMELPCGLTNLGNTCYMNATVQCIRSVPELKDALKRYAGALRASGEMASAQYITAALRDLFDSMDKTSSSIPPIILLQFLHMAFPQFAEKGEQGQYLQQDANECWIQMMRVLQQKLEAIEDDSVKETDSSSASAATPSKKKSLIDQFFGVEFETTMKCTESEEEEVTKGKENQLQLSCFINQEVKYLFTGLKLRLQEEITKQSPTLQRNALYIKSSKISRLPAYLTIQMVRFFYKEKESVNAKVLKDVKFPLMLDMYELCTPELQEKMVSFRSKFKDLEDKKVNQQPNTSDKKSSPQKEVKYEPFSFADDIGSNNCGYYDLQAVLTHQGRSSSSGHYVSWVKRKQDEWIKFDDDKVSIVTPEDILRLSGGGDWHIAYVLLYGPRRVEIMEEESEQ

The target in this assay is USP14 (UniProt P54578). The assay is described as follows: log2 ratio of Biotin-Ahx-Ub-VS probe labelling (fragment/DMSO); higher = less target engagement (more negative = stronger competition), active = hit call of the paper (q ≤ 0.05, log2 ratio ≤ -1). Conditions: compound concentration: 200 uM; treatment time: 3 h. Here is the method:
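Competitive ABPP in HEK293T cell lysate. Lysates were treated with each chloroacetamide fragment at 200 µM for 3 h, then with Biotin-Ahx-Ub-VS (0.5 µM, 1 h), NeutrAvidin-enriched and analysed by diaPASEF LC-MS/MS. Protein LFQ was median-normalised; average log2 ratio is fragment/DMSO from an unpaired t-test (n=3 treated, n=44 DMSO). Hits: q ≤ 0.05, log2 ratio ≤ -1, unique peptides ≥ 2.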
`Cc1ccccc1CN(C)C(=O)CCl`: the “log2 ratio of Biotin-Ahx-Ub-VS probe labelling” value (“log2 ratio” below) is -0.81.

As for `O=C(CCl)N1CCOCC1C1CC1` (stereo not given), the “log2 ratio” value was -0.212.

Regarding `Cl.O=C(CCl)N1CCN(Cc2ccccc2)CC1`, the “log2 ratio” value was -0.745.

In the case of `CS(=O)(=O)c1ccc(CNC(=O)CCl)cc1`, the “log2 ratio” value is -0.204.

As to `CC(NC(=O)CCl)c1ccc2[nH]ncc2c1` (stereo not given), the “log2 ratio” value was -0.802.

Turning to `Cc1ccc(CN(CCO)C(=O)CCl)cc1`, the “log2 ratio” value is -0.249.

On to `O=C(CCl)N1CCc2sccc2C1`, for which the “log2 ratio” value was -0.619.

Consider `Cc1ccc(N(CCC#N)C(=O)CCl)cc1C`, for which the “log2 ratio” value was -0.623.

With `O=C(CCl)Nc1ccc(N2CCCC2=O)cc1`, the “log2 ratio” value was -0.139.

`O=C(CCl)NC1CCN(C(=O)C2CCCCC2)CC1`: the “log2 ratio” value is -0.0275.

Regarding `O=C(CCl)Nc1nnc(CC(F)(F)F)o1`, the “log2 ratio” value is -0.206.

Consider `Cc1ccc(C(=O)NCCNC(=O)CCl)cc1`, for which the “log2 ratio” value was -0.414.

As for `NC(=O)C1CCCN(C(=O)CCl)C1` (stereo not given), the “log2 ratio” value is -0.153.

For the molecule `O=C(CCl)N1CCC(=C(F)CO)C1`, the “log2 ratio” value was 0.054.

For the molecule `O=C(CCl)Nc1ccc(F)cc1Cl`, the “log2 ratio” value was -0.833.

In the case of `O=C(CCl)NC1CCOc2ccccc21` (stereo not given), the “log2 ratio” value was -0.937.

For `O=C(CCl)N1CCCCCC1c1ncon1` (stereo not given), the “log2 ratio” value is -0.087.

For the molecule `C[C@H]1CN(C(=O)CCl)CCN1C(=O)c1cnn(C)c1.Cl`, the “log2 ratio” value was -0.0358.

As to `Cc1nc(-c2cccc(NC(=O)CCl)c2)cs1`, the “log2 ratio” value was -0.378.

With `COc1ccc(-c2csc(NC(=O)CCl)n2)cc1`, the “log2 ratio” value was -0.0511.

For the molecule `O=C(CCl)NCc1cccc(F)c1`, the “log2 ratio” value is -0.167.

In the case of `O=C(CCl)Nc1cc2c(cc1Cl)OCCCO2`, the “log2 ratio” value was 0.135.

Consider `COc1ccc(CN(C)C(=O)CCl)cc1`, for which the “log2 ratio” value is -0.544.

In the case of `CN(CCc1ncc(Br)cn1)C(=O)CCl.Cl`, the “log2 ratio” value is -0.0202.

In the case of `Cc1cccc(N2CCC(NC(=O)CCl)C2=O)c1` (stereo not given), the “log2 ratio” value was -0.345.

As to `O=C(CCl)N1CCN(C(=O)N2CCCCC2)CC1`, the “log2 ratio” value is -1.06 (active).

For `Cl.Cn1cnc2cc(CNC(=O)CCl)ccc21`, the “log2 ratio” value is -0.222.

Regarding `CC(=O)C1CCCCN1C(=O)CCl` (stereo not given), the “log2 ratio” value is -0.101.

`COCC[C@@H](NC(=O)CCl)c1ccccc1`: the “log2 ratio” value was 0.0709.

For `Cc1ccc(-c2nnc(C)[nH]2)c(NC(=O)CCl)c1`, the “log2 ratio” value was -0.203.

For `CN(CCC(O)c1ccc(Br)cc1)C(=O)CCl` (stereo not given), the “log2 ratio” value was -0.442.

With `Cl.Cn1c(CNC(=O)CCl)nc2cccnc21`, the “log2 ratio” value is -0.0826.

Turning to `Cl.O=C(CCl)NCc1cc2c(nc1O)CCCC2`, the “log2 ratio” value was -0.12.

As for `Cc1c(NC(=O)CCl)c(=O)n(-c2ccccc2)n1C`, the “log2 ratio” value was -0.215.

As for `O=C(CCl)NCCc1ccc2c(c1)OCCO2`, the “log2 ratio” value is -0.579.

Consider `Cc1cccc2nc(CCNC(=O)CCl)cn12.Cl`, for which the “log2 ratio” value is -0.259.

For `O=C(CCl)N1c2ccccc2NC(=O)C12CCCC2`, the “log2 ratio” value is -0.661.

In the case of `Cc1ccc(C)c(NC(=O)CCl)c1`, the “log2 ratio” value is -0.687.

As to `O=C(CCl)NCc1cccc(N2CCCC2=O)c1`, the “log2 ratio” value is -0.0996.

In the case of `CNC(=O)Cn1cc(NC(=O)CCl)cn1`, the “log2 ratio” value is -0.154.
